Data published in the antibiotic and cytotoxicity screens of Wong et al. (2023).
Among all 39,000 compounds or so, about 3,300 (8.5%) were called active. The full list was thinned out, with actives kept by preference.

These molecules were tested on HepG2 (assay: cytotoxicity call (relative viability < 0.9)). Conditions: 10 µM.

SMILES | cytotoxicity call
COc1ccc([C@H]2CC=CC[C@H](C)Oc3ccccc3C(=O)N(C)[C@@H](Cc3ccccc3)C(=O)N2)c(OC)c1 | inactive
C[C@@H]1CN([C@H](C)CO)C(=O)c2cccc(NC(=O)C3CC3)c2O[C@H]1CN(C)Cc1ccc(Oc2ccccc2)cc1 | inactive
Cc1cc(=O)nc(SCC(N)=O)[nH]1 | active
C[C@@H]1CN([C@H](C)CO)C(=O)c2cc(NC(=O)CCN3CCOCC3)ccc2O[C@@H]1CN(C)C(=O)Nc1ccc(F)cc1 | inactive
Cc1ccc(O)cc1 | inactive
CCN(CC)CCOC(=O)C(c1ccccc1)c1ccccc1.Cl | inactive
CC(=O)N(C)C[C@@H]1Oc2cc(C#CCN(C)C)ccc2S(=O)(=O)N([C@@H](C)CO)C[C@@H]1C | inactive
Cc1ccc(S(=O)(=O)N(C)C[C@H]2OCCCC[C@@H](C)Oc3ccc(NC(=O)Nc4ccc(C(F)(F)F)cc4)cc3C(=O)N([C@@H](C)CO)C[C@H]2C)cc1 | inactive
COc1ccc(CN(C)C[C@H]2OCCCC[C@@H](C)Oc3ccc(NC(=O)CCC(F)(F)F)cc3C(=O)N([C@H](C)CO)C[C@H]2C)cc1 | inactive
C[C@H]1CCCCO[C@@H](CN(C)C(=O)Nc2ccccc2)[C@@H](C)CN([C@@H](C)CO)C(=O)c2cc(NS(=O)(=O)c3cccs3)ccc2O1 | inactive
CCCCc1oc2ccc(NS(C)(=O)=O)cc2c1C(=O)c1ccc(OCCCN(CCCC)CCCC)cc1 | active
C[C@@H]1CN([C@@H](C)CO)C(=O)CCCn2cc(nn2)CO[C@H]1CN(C)S(=O)(=O)c1ccc(Cl)cc1 | inactive
CC(=O)c1ccn[nH]1 | inactive
C[C@H]1CN([C@@H](C)CO)C(=O)c2cc(NC(=O)Nc3ccc4c(c3)OCO4)ccc2O[C@@H]1CN(C)Cc1ccc(-c2ccccc2)cc1 | active
C=CCC[C@H](Cc1ccc(F)cc1)C(=O)O[C@@H](CNC(=O)[C@@H](CC=C)CC(=O)N(CCO)Cc1ccccc1)c1ccccc1 | active
C=CC(C1=CC(=O)C(OC)=CC1=O)c1ccccc1 (configuration not stated) | active
N#Cc1ccc(CN)cc1 | inactive
CC(C)NC(=O)Nc1ccc2c(c1)CC(=O)N([C@H](C)CO)C[C@@H](C)[C@@H](CN(C)S(=O)(=O)c1ccccc1)O2 | inactive
O=C(O)c1cc(O)ccc1O [listing 1 of 2 here] | inactive
C[C@H](CO)N1C[C@H](C)[C@@H](CN(C)Cc2ccc(Cl)c(Cl)c2)Oc2ccc(NC(=O)Nc3ccc(F)cc3)cc2CC1=O | active
C[C@@H]1CN([C@@H](C)CO)C(=O)c2cc(NC(=O)Cn3cnnn3)ccc2O[C@@H]1CN(C)C(=O)Nc1cccc2ccccc12 | inactive
C[N+](C)(CCOc1ccccc1)Cc1ccccc1.O=C(O)c1cc2ccccc2c(Br)c1O | inactive
N[C@@H](Cc1ccc(O)c(O)c1)C(=O)O | inactive

SMILES | cytotoxicity call
C[C@H](CO)N1C[C@H](C)[C@H](CN(C)Cc2ccc(-c3ccccc3)cc2)Oc2ccc(NC(=O)Nc3ccc4c(c3)OCO4)cc2CC1=O | active
C[C@@H]1CCCCO[C@H](CN(C)C(=O)Nc2cccc3ccccc23)[C@H](C)CN([C@H](C)CO)C(=O)c2cc(NC(=O)C3CCCCC3)ccc2O1 | active
C[C@@H]1CN([C@H](C)CO)C(=O)c2cc(NC(=O)Nc3ccccc3)ccc2O[C@@H](C)CCCCO[C@@H]1CN(C)Cc1ccc2c(c1)OCO2 | inactive
Cc1ccc(S(=O)(=O)N(C)C[C@@H]2Oc3ccc(NC(=O)CCN4CCOCC4)cc3CC(=O)N([C@@H](C)CO)C[C@H]2C)cc1 | inactive
C=CC[C@H](CC(=O)N(CCO)Cc1ccccc1)C(=O)N[C@@H](COC(=O)[C@H](CC=C)CC(=O)OC(C)(C)C)Cc1c[nH]c2ccccc12 | inactive
CNC1C(OC2C(OC3C(O)C(O)C(NC(=N)N)C(O)C3NC(=N)N)OC(C)C2(O)C=O)OC(CO)C(O)C1O.O=S(=O)(O)O (configuration not stated) [STREPTOMYCIN SULFATE [5mM; 10% aq DMSO + 5mM ethanolamine] ] | inactive
COCC(=O)N1C[C@H](C)[C@@H](OC)CN(C)C(=O)c2ccc(NC(=O)c3ccc(OC)cc3)cc2OC[C@H]1C | inactive
CC(=O)N[C@@H]1[C@@H](O)[C@H](O)[C@H](CO)O[C@@H]1O | inactive
O=C(CCCCCCC(=O)Nc1ccc([C@H]2O[C@@H](CN3CCCCCCC3)C[C@H](c3ccccc3)O2)cc1)NO | inactive
C[C@@H]1CN([C@H](C)CO)C(=O)c2cc(NC(=O)Nc3cccc4ccccc34)ccc2O[C@@H]1CN(C)Cc1ccc(Cl)c(Cl)c1 | inactive
COCC(=O)Nc1ccc2c(c1)C(=O)N(C)C[C@H](OC)[C@@H](C)CN(C(=O)Cc1ccccn1)[C@H](C)CO2 | active
COc1ccc(NC(=O)Nc2ccc3c(c2)C(=O)N([C@@H](C)CO)C[C@@H](C)[C@@H](CN(C)S(=O)(=O)c2c(C)noc2C)OCCCC[C@@H](C)O3)cc1 | inactive
C[C@@H]1CN([C@@H](C)CO)C(=O)c2cc(NC(=O)Cc3cn(C)c4ccccc34)ccc2O[C@@H]1CN(C)CC1CCCCC1 | inactive
C[C@@H]1CN([C@@H](C)CO)C(=O)c2cc(NC(=O)CCCCCC(=O)Nc3ccccc3N)ccc2O[C@@H]1CN(C)Cc1ccc(C(F)(F)F)cc1 | inactive
C[C@H]1CN([C@@H](C)CO)C(=O)c2cccc(NS(=O)(=O)c3ccc(F)cc3)c2O[C@@H]1CN(C)Cc1ccc(Oc2ccccc2)cc1 | inactive
C[C@@H]1CN([C@H](C)CO)C(=O)c2cc(NC(=O)Cc3ccccc3)ccc2O[C@@H]1CN(C)Cc1ccc(C(=O)Nc2ccccc2N)cc1 | inactive
C[C@H]1CN([C@@H](C)CO)C(=O)c2ccccc2-c2ccccc2CO[C@@H]1CN(C)Cc1ccc(Cl)c(Cl)c1 | inactive
C[C@@H]1CN([C@@H](C)CO)C(=O)c2cc(NC(=O)Cc3cn(C)c4ccccc34)ccc2O[C@@H]1CN(C)Cc1ccc(-c2ccccc2)cc1 | active
O=C(O)CCc1nc2ccccc2[nH]1 | inactive
NC(=O)N/N=C/c1ccc([N+](=O)[O-])o1 | inactive
Cc1ccc(S(=O)(=O)N(C)C[C@H]2OCCCC[C@@H](C)Oc3ccc(NC(=O)Nc4ccc(C(F)(F)F)cc4)cc3C(=O)N([C@H](C)CO)C[C@@H]2C)cc1 | inactive
C[C@@H](O)c1cccc(C(F)(F)F)c1 | inactive
Cc1cc(-c2cc(OC(=O)c3ccccc3)ccc2Cl)cc2nnc(Nc3ccc(OCCN4CCCC4)cc3)nc12 | inactive

SMILES | cytotoxicity call
Cc1noc(C)c1NC(=O)Nc1ccc2c(c1)C(=O)N([C@H](C)CO)C[C@@H](C)[C@H](CN(C)S(=O)(=O)c1ccc(F)cc1)OCCCC[C@@H](C)O2 | inactive
COCC(=O)N[C@H]1C=C[C@@H](CC(=O)N2CCCCC2)O[C@@H]1CO | inactive
CCS(=O)(=O)Nc1ccc2c(c1)C(=O)N(C)[C@@H]1CC[C@H](CC(=O)NCc3ccc(OC)cc3)O[C@@H]1CO2 | inactive
C[C@@H]1CN([C@@H](C)CO)C(=O)Cc2cc(NS(=O)(=O)c3ccc(F)cc3)ccc2O[C@@H]1CN(C)S(=O)(=O)c1cn(C)cn1 | inactive
C[C@@H]1CCCCO[C@H](CN(C)Cc2ccccc2)[C@H](C)CN([C@H](C)CO)C(=O)c2cc(NC(=O)Nc3ccc(F)cc3)ccc2O1 | inactive
C[C@@H]1CCCCO[C@@H](CN(C)Cc2ccc3c(c2)OCO3)[C@@H](C)CN([C@@H](C)CO)C(=O)c2cc(NC(=O)NC3CCCCC3)ccc2O1 | inactive
C[C@@H]1CN([C@@H](C)CO)C(=O)c2cccc(NC(=O)C3CCCCC3)c2O[C@@H]1CN(C)Cc1ccc(C(=O)Nc2ccccc2N)cc1 | active
CCCNC(=O)Nc1ccc2c(c1)OC[C@H](C)N(C(=O)C1CCOCC1)C[C@H](C)[C@@H](OC)CN(C)C2=O | inactive
COc1cccc(S(=O)(=O)N[C@H]2CC[C@@H](CC(=O)NC3CCC3)O[C@@H]2CO)c1 | inactive
C[C@@H]1CN([C@H](C)CO)C(=O)c2cc(NC(=O)Cc3ccccc3)ccc2O[C@@H](C)CCCCO[C@H]1CN(C)Cc1ccccc1 | inactive
COc1ccc(S(=O)(=O)N(C)C[C@@H]2Oc3ncc(-c4cccc(OC)c4)cc3C(=O)N([C@H](C)CO)C[C@@H]2C)cc1 | inactive
O=C(O)c1cc(O)ccc1O [listing 2 of 2 here] | inactive
CC(C)NC(=O)N(C)C[C@@H]1Oc2c(NC(=O)C3CCCCC3)cccc2C(=O)N([C@@H](C)CO)C[C@@H]1C | active
C[C@@H]1CN([C@H](C)CO)C(=O)c2cc(NC(=O)Nc3cccc4ccccc34)ccc2O[C@@H](C)CCCCO[C@@H]1CN(C)C(=O)C1CCCCC1 | inactive
C[C@H]1CN([C@@H](C)CO)S(=O)(=O)c2ccc(C#CCN(C)C)cc2O[C@H]1CN(C)C(=O)CN(C)C | inactive
COc1ccc(S(=O)(=O)N(C)C[C@H]2Oc3ccc(NC(=O)Cc4ccccc4)cc3C(=O)N([C@@H](C)CO)C[C@@H]2C)cc1 | inactive
COc1ccc(CN(C)C[C@@H]2Oc3ccc(NC(=O)CCN4CCOCC4)cc3C(=O)N([C@@H](C)CO)C[C@H]2C)cc1 | inactive
C[C@@H]1CN([C@H](C)CO)C(=O)c2cc(NC(=O)Cn3cnnn3)ccc2O[C@@H]1CN(C)C(=O)Nc1ccc(F)cc1 | inactive
C=CCC[C@H](Cc1ccc(F)cc1)C(=O)OC[C@@H](NC(=O)[C@@H](CC=C)CC(=O)N[C@H](CO)Cc1ccccc1)C(C)(C)C | inactive
C[C@@H]1CN([C@@H](C)CO)C(=O)c2cccc(NS(=O)(=O)c3ccc(F)cc3)c2O[C@@H]1CN(C)S(=O)(=O)c1ccc(F)cc1 | active
CC(C)NC(=O)N(C)C[C@@H]1Oc2c(NS(=O)(=O)c3ccc(F)cc3)cccc2C(=O)N([C@H](C)CO)C[C@@H]1C | inactive
